# Compound activity from PubChem BioAssay.
# Shown are actives, neighbours in structure and some others; about 0.85% of the full set was active somewhere.
# PGK inhibitor = qHTS Assay to Find Inhibitors of Phosphoglycerate Kinase; Phosphoglycerate kinase, glycosomal (Trypanosoma brucei brucei), P07378; Potency, µM (series often up to 57.5 µM), for inactives: at the highest dose activity change, negative = inhibition, usual class: inhibitors; 380,000 compounds, 0.043% hits; PGK/GAPDH coupled, Kinase-Glo luminescence, 60 min; note: nearly all actives have a fitted effect of over 60% in size
#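 Luminescent ATP detection (Kinase-Glo Plus) follows a 60-minute room-temperature incubation, with wells lacking PGK as controls. Buffer: 100 mM TEA (pH 7.6), 5 mM MgCl2, 0.01% Tween-20. Coupling enzyme GAPDH (100 nM final) supplies unstable 1,3-BPG in-well.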
# TDP1 inh = qHTS Assay for Inhibitors of Tyrosyl-DNA Phosphodiesterase (TDP1). Tyrosyl-DNA phosphodiesterase 1 (Homo sapiens), Q9NUW8. recombinant TDP1, AlphaScreen DNA substrate cleavage. Potency, µM (highest dose often 130 µM), for inactives: at the top dose activity change, negative = inhibition, usual class: inhibitors. 350,000 compounds, 0.28% hits. AID 485290, 2010; note: nearly all actives have a fitted effect of over 40% in size
# Target sequence (Q9NUW8 whole entry, looked up): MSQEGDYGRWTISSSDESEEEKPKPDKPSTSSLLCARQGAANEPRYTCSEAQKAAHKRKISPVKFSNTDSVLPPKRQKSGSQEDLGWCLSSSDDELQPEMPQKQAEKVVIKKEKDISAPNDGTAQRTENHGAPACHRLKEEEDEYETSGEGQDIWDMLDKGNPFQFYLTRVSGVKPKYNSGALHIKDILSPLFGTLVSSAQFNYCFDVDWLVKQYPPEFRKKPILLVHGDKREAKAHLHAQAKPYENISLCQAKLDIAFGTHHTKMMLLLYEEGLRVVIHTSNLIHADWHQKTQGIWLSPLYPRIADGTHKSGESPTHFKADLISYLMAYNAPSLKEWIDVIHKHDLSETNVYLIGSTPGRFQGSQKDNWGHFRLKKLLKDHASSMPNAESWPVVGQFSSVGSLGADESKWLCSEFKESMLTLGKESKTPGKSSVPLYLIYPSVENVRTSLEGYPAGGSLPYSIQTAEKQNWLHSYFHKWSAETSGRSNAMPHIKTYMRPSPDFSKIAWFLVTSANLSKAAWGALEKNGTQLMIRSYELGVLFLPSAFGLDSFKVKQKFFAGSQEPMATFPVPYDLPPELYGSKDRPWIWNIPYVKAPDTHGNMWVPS
#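 Recombinant E. coli-expressed Tdp1 (1 nM) preincubated with compound 15 min at RT, then 5'-biotin/3'-phosphotyrosine-FITC DNA substrate (15 nM) added for 5 min. AlphaScreen beads (10 ug/ml) added, 10 min RT; tyrosine-FITC cleavage read as signal loss.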
# BLM inh-1 = qHTS Assay for Inhibitors of Bloom's syndrome helicase (BLM) | RecQ-like DNA helicase BLM (Homo sapiens), P54132 | recombinant BLM DNA unwinding, fluorescence dequenching | Potency, µM (series often up to 56.1 µM), for the others: at the top dose activity change, negative = inhibition, most hits filed as inhibitors | 350,000 compounds, 0.2% hits | AID 2528, 2010;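 note: plate controls were vehicle for no effect and no enzyme for full effect; nearly all actives have a fitted effect of over 35% in size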
# APE1 inh-1 = qHTS Assay for Inhibitors of the Human Apurinic/apyrimidinic Endonuclease 1 (APE1); DNA repair nuclease/redox regulator APEX1 (Homo sapiens), P27695; recombinant APE1, TAMRA/BHQ-2 abasic DNA cleavage fluorescence; Potency, µM (highest dose often 65.8 µM), for inactives: at the top dose activity change, negative = inhibition, actives largely listed as inhibitors; 350,000 compounds, 0.35% hits; AID 2517, 2012;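 note: plate controls were vehicle for no effect and reference inhibitor for full effect; nearly all actives have a fitted effect of over 55% in size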
#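 APE1 at 0.75 nM preincubated 15 min at room temperature with compound. Reaction then started with 50 nM double-stranded THF-abasic substrate labelled with TAMRA/BHQ-2, and 525/598 nm fluorescence read kinetically. Activity taken as third-minus-first read difference, normalized to DMSO and NSC13755 controls.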
# GLS inh = qHTS for Inhibitors of Glutaminase (GLS). Glutaminase kidney isoform, mitochondrial (Homo sapiens), O94925. GLS enzymatic activity, qHTS titration. Potency, µM (titrated, usually from 45.5 µM), for inactives: top-dose activity change, negative = inhibition, hits mostly inhibitors. 410,000 compounds, 0.21% hits. AID 624170, 2012
#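 Two-point fluorescence kinetic (t0, 30 min RT) for hKGA; glutamate detected via glutamate oxidase–HRP–Amplex Red. Substrate: 1 mM L-glutamine solution; buffer 45 mM KH2PO4, pH 8.2.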
# RECQ1 inh-1 = qHTS Assay for Inhibitors of RecQ-Like Dna Helicase 1 (RECQ1); Potency, µM (series often up to 57.3 µM), without a hit: top-dose activity, negative = inhibition, most hits filed as inhibitors; RECQ1 DNA unwinding, red fluorescence kinetic read; 240,000 compounds, 0.54% hits;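 note: plate controls were vehicle for no effect and no enzyme for full effect; nearly all actives have a fitted effect of over 30% in size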
#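 50 nM RECQ1T1 preincubated 15 min with compound in Tris pH 8.0 buffer with MgCl2, DTT, Tween-20 and 2.5 ug/ml poly(dI-dC); started with 200 nM TAMRA/BHQ-2 forked duplex and 2 mM ATP. Unwinding read as fluorescence (525/598 nm), two reads 2 h apart.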
# APE1 dye cs = Counterscreen for APE1 Inhibitors: Fluorescent Dye Displacement Assay | 480 compounds, 7% hits | Potency, µM (highest dose often 28.5 µM), without a hit: at the top dose activity change, negative = inhibition, most hits filed as inhibitors | DNA fluorescent dye displacement counterscreen, fluorescence | shares compounds with APE1 inh-1 | AID 2564, 2010;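 note: loss of thiazole orange fluorescence as the dye is displaced from duplex DNA; 0% = ThO with dsDNA and no compound and -100% = ThO without dsDNA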
# EndoIV counter = Counterscreen for APE1 Inhibitors: qHTS Assay for Inhibitors of Endonuclease IV; shares compounds with APE1 inh-1; Potency, µM (titrated, usually from 27.1 µM), for inactives: top-dose activity change, negative = inhibition, usual class: inhibitors; AID 2565, 2010; E. coli Endo IV, fluorogenic AP-site DNA cleavage; 560 compounds, 4% hits;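 note: plate controls were uninhibited enzyme wells for no effect and no enzyme buffer wells for full effect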
# APE1 inh-2 = Confirmation qHTS Assay for Inhibitors of the Human Apurinic/apyrimidinic Endonuclease 1 (APE1); shares compounds with APE1 inh-1; purified APE1, fluorogenic abasic-site DNA cleavage; Potency, µM (titrated, usually from 57.1 µM), without a hit: at the top dose activity change, negative = inhibition, actives largely listed as inhibitors; 750 compounds, 44% hits; AID 2572, 2010; note: nearly all actives have a fitted effect of over 30% in size
# APE1 FP = qHTS FP-Based Assay for Inhibitors of the Human Apurinic/apyrimidinic Endonuclease 1 (APE1); shares compounds with APE1 inh-1; APE1 binding to TAMRA-labelled double-stranded DNA, fluorescence polarization displacement; Potency, µM (highest dose often 28.5 µM), without a hit: at the highest dose activity, negative = inhibition, hits mostly inhibitors; 480 compounds, 7% hits; AID 2573, 2010
# BLM inh-2 = qHTS Confirmation Assay for Inhibitors of Bloom's syndrome helicase (BLM). shares compounds with BLM inh-1. BLM DNA unwinding, fluorescence quenching, biochemical. Potency, µM, inactives show max response, negative = inhibition, hits mostly inhibitors. 220 compounds, 40% hits;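 note: strand separation dequenches TAMRA so unwinding raises red fluorescence; series mostly up to about 69 µM; nearly all actives have a fitted effect of over 45% in size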
# RECQ1 conf = Confirmation qHTS Assay for Inhibitors of RecQ-Like Dna Helicase 1 (RECQ1); shares compounds with RECQ1 inh-1; RECQ1 helicase DNA unwinding, fluorescence; Potency, µM (series often up to 229 µM), for inactives: at the top dose activity change, negative = inhibition, usual class: inhibitors; 610 compounds, 28% hits; note: nearly all actives have a fitted effect of over 45% in size
# RECQ1 ADP FP = Counterscreen for RECQ1 Inhibitors: ADP Fluorescence Polarization Displacement Assay | ADP fluorescence polarization displacement counterscreen | Potency, µM (titrated, usually from 228 µM), for the others: at the top dose activity change, negative = inhibition, most hits filed as inhibitors | 530 compounds, 27% hits | AID 2711, 2010 | shares compounds with RECQ1 inh-1; note: nearly all actives have a fitted effect of over 45% in size
# RECQ1 inh-2 = Confirmation qHTS Assay for Inhibitors of RecQ-Like Dna Helicase 1 (RECQ1) - Round 2 Cherry Picks; shares compounds with RECQ1 inh-1; recombinant RECQ1 DNA unwinding, red fluorescence; 1,100 compounds, 15% hits; AID 504841, 2011; Potency, µM (series often up to 119 µM), inactives show at the top dose activity, negative = inhibition, usual class: inhibitors; note: nearly all actives have a fitted effect of over 50% in size
# * marks the source's active call; other numbers are inactive results; i = inactive; ? = inconclusive; · = not tested or not shown; ! = not confirmed by another sample; [ ] = dose if it differs, or a comment. Calls come from the whole dose curve; as a rule, active = well fitted curve in the direction sought with a large enough effect; inconclusive = small, poorly fitted or top-dose-only effect, or another doubt; inactive = no such curve, though single readings can be large; an effect the other way counts as inactive or inconclusive. Unless noted, % is set by controls: 0 for no effect and ±100 for the full control effect; potency is the fitted concentration of half-maximal effect.
SMILES,PGK inhibitor,TDP1 inh,BLM inh-1,APE1 inh-1,GLS inh,RECQ1 inh-1,APE1 dye cs,EndoIV counter,APE1 inh-2,APE1 FP,RECQ1 inh-2,others
CC(C)[C@H](NC(=O)[C@H](CCCCN)NC(=O)[C@@H](NC(=O)[C@@H]1CCCN1C(=O)[C@H](CCCN=C(N)N)NC(=O)[C@H](CCCN=C(N)N)NC(=O)[C@H](CCCCN)NC(=O)[C@H](CCCCN)NC(=O)CNC(=O)[C@@H](NC(=O)[C@@H]1CCCN1C(=O)[C@@H](N)CCCCN)C(C)C)C(C)C)C(=O)N[C@@H](Cc1ccc(O)cc1)C(=O)N1CCC[C@H]1C(=O)O,·,6%,68%,1%,·,-2%,·,·,·,·,·,
CC(C)(C)n1ncc2c(=O)n(Cc3cccc(-c4ccccc4)c3)cnc21,·,·,·,-4%,·,·,·,·,·,·,·,
CNc1ccncc1S(=O)(=O)NC,-1%,8%,1%,-2%,-2%,-20%,·,·,·,·,·,
O=C1CC(=O)N(Cc2ccco2)C(=O)N1,5µM*,10µM*,63%,10µM*,10µM*,?,4%,21%,5.6µM*,-8%,?,
CCOC(=O)c1ccc(N2C(=O)c3n[nH]c(-c4ccco4)c3C2c2ccc(C)cc2)cc1 (configuration not stated),-1%,7%,-17%,·,4%,·,·,·,·,·,·,
CNC[C@H](O)c1ccc(O)c(O)c1,-7%,45µM*!,-3%,7.9µM*!,-20%,18µM*!,-3%[57.1 µM],31%[57.1 µM],?,-5%[57.1 µM],·,RECQ1 conf=?;RECQ1 ADP FP=14µM*
O=C(COc1ccccc1C(=O)N/N=C\c1ccc(O)c(O)c1)N/N=C/c1ccc(O)c(O)c1,2.2µM*,-7%,2µM*,2.8µM*,-4%,1µM*,6.3µM*,29%,2µM*,?,·,RECQ1 conf=2.2µM*;RECQ1 ADP FP=-14%[91.9 µM]
O=C1CC(=O)N(Cc2ccco2)C(=S)N1,?,2.5µM*,?,11µM*,?,11µM*,3%,35%,35µM*,?,·,RECQ1 conf=16µM*;RECQ1 ADP FP=17%[91.9 µM]
NC[C@H](O)c1ccc(O)c(O)c1,-4%,2.2µM*!,3.5µM*,0.89µM*!,?,1.4µM*,-6%[57.1 µM],10%[57.1 µM],0.79µM*,?,·,RECQ1 conf=25µM*!;RECQ1 ADP FP=10µM*!
Cc1ccc2nc(NC(=O)c3ccc(N4C(=O)CCC4=O)cc3)sc2c1,-6%,5%,1%,3%,3%,-16%,·,·,·,·,·,
Cn1c(SCC(=O)N/N=C/C=C/c2ccco2)nc2ccccc21,-6%,?,1%,10µM*,-10%,18µM*,?,-8%,?,0%,·,RECQ1 conf=?
CCOC(=O)C1(CCc2ccccc2)CCN(C(=O)C2CCCO2)CC1 (configuration not stated),4%,·,-2%,-2%,8%,?,·,·,·,·,2%,
COc1ccc(N2Cc3cccc(C(=O)N4CCN(C(=O)c5ccco5)CC4)c3C2=O)cc1,-29%,11µM*,18µM*,11µM*,18µM*,10µM*,·,·,28µM*,·,16µM*,BLM inh-2=23µM*;RECQ1 conf=40µM*;RECQ1 ADP FP=?
O=C(CCCC(=O)c1ccccc1)NCCc1ccccc1,7%,·,2%,-2%,7%,·,·,·,·,·,·,
Cc1ccc(NC(=O)CN2C(=O)S/C(=C/c3ccc(-c4cc(C(=O)O)ccc4C)o3)C2=O)cc1C,20µM*,·,?,?,?,14µM*,149%,-4%,7.1µM*,10µM*,?,RECQ1 conf=22µM*;RECQ1 ADP FP=?
O=c1cc(-c2ccc(O)cc2)oc2c([C@@H]3O[C@H](CO)[C@@H](O)[C@H](O)[C@H]3O)c(O)c([C@@H]3O[C@H](CO)[C@@H](O)[C@H](O)[C@H]3O)c(O)c12,-2%,0%,-2%,?,11%,-8%,·,·,·,·,·,
N=C1/C(=C\c2ccc(SCc3ccco3)o2)C(=O)N=C2SC=NN12,-14%,?,-6%,3.2µM*,107%,8.9µM*,15%,10%,?,4%,?,
CCOc1ccc(/C=C(\C(=O)O)c2ccc(S(=O)(=O)N3CCOCC3)s2)cc1OC,3%,-3%,-20%,-7%,-3%,1%,·,·,·,·,·,RECQ1 conf=-2%;RECQ1 ADP FP=?
COc1ccc(/C=N/NC(=O)c2cc(O)c(O)c(O)c2)cc1Cn1cc([N+](=O)[O-])cn1,?,-5%,?,1.6µM*,27%,1.8µM*,?,96%,1.3µM*,-10%,·,RECQ1 conf=?;RECQ1 ADP FP=-10%[91.9 µM]
